In PubChem BioAssay AID631 (The Scripps Research Institute Molecular Screening Center, 2007):
Screen size: about 200,000 compounds; about 810 (0.41%) were called active. Shown is part of a subset that was picked to be rich in actives. Values without a mark were called inactive. Rule as the data show it: active = activation above about 19%; inactive = the rest.

molecular target: Peroxisome proliferator-activated receptor gamma (Homo sapiens) (UniProt P37231); assay: enhancers of SRC-1 binding to PPARgamma – biochemical, primary screen (AID 631); details: PPARgamma-SRC-1 coactivator recruitment biochemical assay; at 8 µM; active compounds read high;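 also: 0% = DMSO and 100% = reference agonist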
Sequence (P37231 whole entry, looked up): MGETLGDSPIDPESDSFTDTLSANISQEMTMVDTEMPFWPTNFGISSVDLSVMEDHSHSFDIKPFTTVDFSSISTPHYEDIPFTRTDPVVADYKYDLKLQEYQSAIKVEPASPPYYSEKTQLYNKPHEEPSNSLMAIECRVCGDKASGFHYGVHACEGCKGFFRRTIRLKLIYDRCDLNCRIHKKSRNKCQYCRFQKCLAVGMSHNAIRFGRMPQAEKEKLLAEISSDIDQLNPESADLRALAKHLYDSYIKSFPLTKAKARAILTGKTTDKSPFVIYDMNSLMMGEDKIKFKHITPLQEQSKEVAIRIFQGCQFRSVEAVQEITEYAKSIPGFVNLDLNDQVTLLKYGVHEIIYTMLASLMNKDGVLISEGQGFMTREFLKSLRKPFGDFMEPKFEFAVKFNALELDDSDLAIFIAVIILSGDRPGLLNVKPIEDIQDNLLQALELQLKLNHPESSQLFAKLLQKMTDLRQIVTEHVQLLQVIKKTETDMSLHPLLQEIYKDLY

Structure (SMILES)	activation
CC(C)CC(CC(C)C)=NNC(=O)c1ccc(CSc2nncn2C)cc1	9.8%
Cc1cccc(NC(=S)N2CCC(O)CC2)c1C	1.3%
CS(=O)(=O)N(CC(=O)NC1CCCC1)Cc1ccc(F)cc1	6.9%
O=C1CCC(=O)N1c1ccc(NCCc2ccccc2F)c([N+](=O)[O-])c1	9%
CCOP(=O)(OCC)C(Nc1ccc([N+](=O)[O-])cc1)c1ccc(Cl)cc1 (configuration not stated)	-6.5%
COc1ccc(/C(O)=C2\C(=O)C(=O)N(Cc3ccco3)C2c2ccc(OC)cc2OC)cc1 (configuration not stated)	2%
CCCOc1ccc(C2C(C(=O)c3ccc(C)o3)=C(O)C(=O)N2CCCn2ccnc2)cc1 (configuration not stated)	25.1% (active)
Cc1cnc(C(=O)N2CCCC(C(=O)c3ccc(C(F)(F)F)cc3)C2)cn1 (configuration not stated)	5.6%
Cc1cccc2cc(C#N)c(N3CCCC3)nc12	7.6%
COc1ccc(C(=O)C[n+]2ccc(C)cc2)cc1	0.2%
COc1ccc(Nc2nc(=O)[nH]nc2C)cc1	5.2%
O=C(Cc1ccccc1)NNS(=O)(=O)c1ccc([N+](=O)[O-])cc1	0.6%
COc1ccc2c(Cl)c(C(=O)NCc3ccco3)sc2c1	-0.6%
COc1cc(C2C(C(=O)c3ccc(C)o3)=C(O)C(=O)N2CCc2ccccc2)ccc1O (configuration not stated)	4.9%
C=CCn1cc(-c2cccc(C(F)(F)F)c2)cc(C#N)c1=O	5.6%
COc1cc(C2CC(=O)N3CN(Cc4ccccc4)CSC3=C2C#N)ccc1OCc1ccccc1 (configuration not stated)	19% (active)
Cc1ccc2nc(-c3cccc(Br)c3)cc(C(=O)Nn3cnnc3)c2c1	-0.9%
CCCn1c(=S)[nH]c2ccc(C(F)(F)F)cc21	7.7%
Cc1ccc(OCC(=O)OC(C)CN(C)Cc2ccccc2)cc1 (configuration not stated)	5%
Cc1ccc(NC(=O)CC2C(=O)N(Cc3ccccc3)C(=S)N2NC(=O)c2cccc(F)c2)c(C)c1 (configuration not stated)	-0.5%
CCc1nnc(NC(=O)c2cccs2)s1	1.3%
COC(=O)c1c(C)[nH]c(C)c1-c1ccc([N+](=O)[O-])cc1	-0.7%
CCOc1ccc(S(=O)(=O)Nc2ccncc2)c(C)c1C	7.6%
C/C(=N\NC(=O)OC(C)(C)C)c1ccc[nH]1	-0.7%
Cc1nn(CC(=O)NCc2ccccn2)c(C)c1[N+](=O)[O-]	5.4%
COc1ccc(-c2ccc(CNCCCN3CCOCC3)o2)cc1Cl	10.2%

Structure (SMILES)	activation
Cc1cccc(NC(=O)c2cc([N+](=O)[O-])ccc2N2CCN(C)CC2)c1	10.3%
COc1ccc(OC)c(-c2csc(NC(=O)C3=NNC(=O)CC3)n2)c1	-3.7%
O=C(CSc1nc2c(cnn2-c2ccc(F)cc2)c(=O)[nH]1)N1CCCCCC1	1.2%
O=C(O)/C=C\C(=O)Nc1ccc(OCc2ccccc2)cc1	5.5%
COc1ccc(NS(=O)(=O)c2cc(NC(=O)CC(=O)c3ccc([N+](=O)[O-])cc3)ccc2C)cc1	2.2%
Cc1cc(C)c2nc(N3CCCC3)c(C#N)cc2c1	3.7%
Cc1cc(NC(=O)COC(=O)COc2ccc(Cl)cc2C)c([N+](=O)[O-])cc1C	-2.9%
CC(C)N(C(=O)Cn1cc(SCC(=O)N2CCCC2)c2ccccc21)C(C)C	5.8%
COC(=O)C[n+]1cccc2ccccc21	4.1%
Cc1cc(C)c2cc(CN(Cc3nnnn3Cc3ccc(F)cc3)C3CCCC3)c(=O)[nH]c2c1	2.6%
CC(C)NC(=O)CSc1ccccc1C(=O)NCc1ccc2c(c1)OCO2	-1.4%
COc1ccc2c(c1)CCc1cn3ncc(C#N)c3nc1-2	2.5%
Cc1ccc(-c2ccc(/C=C(\C#N)C(N)=S)o2)c([N+](=O)[O-])c1	22.9% (active)
CCCOc1ccc(N/C=C/C(=O)C(C)(C)C)cc1	2.3%
Cc1cc(N2C(=O)C(=O)/C(=C(/O)c3ccc(Cl)cc3)C2c2cccc(Br)c2)no1 (configuration not stated)	20.6% (active)
Cc1ccc(NS(=O)(=O)c2cccs2)cc1S(=O)(=O)N1CCCCCC1	27.9% (active)
Cc1cc(-c2ccc(/C=N/n3cnnc3)o2)c([N+](=O)[O-])cc1C	-9.4%
CCOC(=O)Cc1cc(=O)[nH]c(=O)[nH]1	1.2%
O=c1c2sccc2nc(SCc2cc(=O)n3ccccc3n2)n1-c1ccc(Br)cc1	3%
CCn1c(SCC(=O)Nc2cccc(F)c2)nnc1-c1cc2cc(Br)ccc2o1	24.4% (active)
Cc1nc2ccccc2cc1OCc1ccc(F)cc1	-0.6%
O=C(/C=C/Nc1ccccc1OC(F)(F)F)C(F)(F)F	-4.7%
CCN(CC)CCCNC(=O)CCc1ccccc1	3.3%
COc1cccc(NC(=S)NCc2ccccn2)c1	2.4%
CCOc1cnc(-c2c(-c3ccccc3Cl)noc2C)o1	9.5%
O=C(Cc1cc(=O)[nH][nH]1)N/N=C/c1ccccc1[N+](=O)[O-]	1.6%
